Experimental data as given in PubChem BioAssay (NCI).
About 83,000 compounds went through this panel and 20% of them were active in at least one assay; those are over-represented in the sample as a whole.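 Cells were grown in 96-well plates and exposed to the test compound at a single concentration for 48 hours; results are reported as percent growth, with values below 10 considered active.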 Values without a mark were called inactive. Activity calls are given as the source filed them.

Experiments:
Assay in all cases: NCI-60 one-dose screen, 48 h (100 = growth as untreated, 0 = no growth, -100 = all killed)
Conditions in all cases: 10 µM unless noted
SR leukemia = tested on: SR leukemia
RPMI-8226 leukemia = tested on: RPMI-8226 leukemia
OVCAR-8 ovarian = tested on: OVCAR-8 ovarian
OVCAR-5 ovarian = tested on: OVCAR-5 ovarian
OVCAR-4 ovarian = tested on: OVCAR-4 ovarian
SK-OV-3 ovarian = tested on: SK-OV-3 ovarian
IGROV1 ovarian = tested on: IGROV1 ovarian
OVCAR-3 ovarian = tested on: OVCAR-3 ovarian
NCI/ADR-RES ovarian = tested on: NCI/ADR-RES ovarian

SMILES	growth (SR leukemia)	growth (RPMI-8226 leukemia)	growth (OVCAR-8 ovarian)	growth (OVCAR-5 ovarian)	growth (OVCAR-4 ovarian)	growth (SK-OV-3 ovarian)	growth (IGROV1 ovarian)	growth (OVCAR-3 ovarian)	growth (NCI/ADR-RES ovarian)
Cc1ccc(Cn2cc(COc3ccc4c5ccnc(C)c5n(CCCc5ccccc5)c4c3)nn2)cc1	81.9%	64.2%	94.2%	103%	96%	96.9%	87.5%	92.6%	76.4%
CCC(CC(C)C)Nc1ccc(NC(CC)CC(C)C)cc1 (configuration not stated)	48.9%	-5.42% (active)	87.6%	108%	75.8%	94.4%	83.9%	-6.06% (active)	96.6%
O=C(Nc1ccc(-n2ccc3c(NC(=O)c4ccccc4)ncnc32)cc1)Nc1ccc(Cl)c(Cl)c1	-6.07% (active)	-1.3% (active)	0.377% (active)	39.6%	-74.1% (active)	67.9%	-2.23% (active)	-67.1% (active)	53.2%
O=C(Nc1ccc(-n2cc(-c3ccncc3)c(-c3ccc(O)c(Cl)c3)n2)cc1)c1cc(C(F)(F)F)cc(C(F)(F)F)c1	58.8%	27.9%	69.5%	70.9%	85.9%	84%	61.4%	49.8%	67.2%
Nc1nc(Cl)c2c(C(F)(F)F)cn(CC3CCNCC3)c2n1	-38.7% (active)	83.7%	-16.3% (active)	110%	101%	107%	-62.8% (active)	94.7%	109%
O=C(Nc1ccc(-n2ccc3c(NC(=O)c4ccccc4)ncnc32)cc1)Nc1cccc(Cl)c1Cl	21.8%	10.2%	13.4%	17.5%	-74.3% (active)	-14.8% (active)	-3.19% (active)	-41.7% (active)	4.77% (active)
CCc1c(C)c2cc3c(c(C)c2oc1=O)OCC(=O)N3	4.96% (active)	90.9%	74.6%	77.9%	79.5%	78.6%	51.7%	73.8%	75.1%
CC/C(=C(\CC)c1ccc(OCCN(CC)CC)cc1)c1ccc(OCCN(CC)CC)cc1	-8.6% (active)	18.3%	53.3%	38.7%	38.1%	64.2%	59.9%	45.5%	57.6%
CCc1cccc(-c2ccccc2)c1	52.4%	80.5%	101%	104%	101%	103%	107%	109%	111%
COc1ccc(-c2nn(-c3ccc(NC(=O)Nc4ccc(Cl)c(Cl)c4)cc3)cc2-c2ccncc2)cc1Cl	5.18% (active)	-30% (active)	11.6%	22.6%	49.4%	34.6%	36.6%	7.34% (active)	12.8%
O=C(Nc1cccc(-n2ccc3c(NC(=O)c4ccccc4)nccc32)c1)c1cc(N2CCOCC2)cc(C(F)(F)F)c1	-14.2% (active)	-42.4% (active)	2.86% (active)	19.3%	83.1%	5% (active)	4.25% (active)	-34.8% (active)	7.24% (active)
O=C1C(Cl)=C(Nc2ccccc2)C(=O)C(Cl)=C1Nc1ccccc1	111%	107%	103%	112%	115%	108%	110%	119%	102%
COc1ccc2c(c1)O/C(=C/c1ccc(OCC(=O)Nc3ccc(S(N)(=O)=O)cc3)cc1)C2=O	79.1%	91.3%	98.6%	103%	102%	102%	111%	104%	103%
Nn1c(CN2CCN(c3cc4c(cc3F)c(=O)c(C(=O)O)cn4C3CC3)CC2)n[nH]c1=S	99.1%	102%	106%	108%	102%	107%	97.3%	103%	106%
O=C(Nc1cccc(-n2ccc3c(NC(=O)c4ccccc4)ncnc32)c1)Nc1ccc(Cl)c(C(F)(F)F)c1	17.7%	16.2%	25.9%	48.1%	64.4%	52.2%	32.5%	26.1%	34.8%
CC12CCC3C(CCC4CC(O)CCC43C)C1C/C(=C/O)C(=O)O2 (configuration not stated)	96.1%	91.3%	104%	111%	134%	105%	105%	103%	108%
O=[N+]([O-])c1ccccc1NC1c2ccccc2Oc2ccccc21	2.25% (active)	69.5%	72.9%	76.8%	98.7%	76.9%	49.3%	3.28% (active)	31.4%
CC(=O)Nc1ccc([I+]c2ccc([N+](=O)[O-])cc2)cc1	87.7%	92.7%	95%	116%	90%	94.4%	80.8%	94.9%	113%
O=C(Nc1ccc(F)cc1)Nc1ccc(Cl)c([N+](=O)[O-])c1	31.8%	-28% (active)	17.8%	44.3%	16.5%	34%	22.4%	10.1%	14.1%
CCOC(=O)C1CN(Cc2ccccc2)C(=O)C1=O (configuration not stated)	27%	95.6%	107%	95.2%	91.9%	107%	109%	105%	109%
Nc1ncc(-c2ccc3ncnc(Nc4ccc(F)c(Cl)c4)c3c2)cn1	-35.1% (active)	50%	61.3%	80.3%	-17.3% (active)	65.7%	1.68% (active)	-57.4% (active)	59.4%
O=C(Nc1ccc(-n2ccc3c(NC(=O)c4ccccc4)ncnc32)cc1)Nc1ccc(Cl)c(C(F)(F)F)c1	6.03% (active)	-38% (active)	-25.3% (active)	17.8%	-42.8% (active)	79.2%	-3.16% (active)	-86.6% (active)	16%
O=C(Nc1ccc(-n2cc(-c3ccncc3)c(-c3ccc(O)c(Cl)c3)n2)cc1)c1ccc(Cl)c(Cl)c1	18.6%	-27.7% (active)	25.7%	71.2%	78.9%	66.6%	61.5%	25.7%	24.9%
O=C(CSc1nnc(-c2ccc(Cl)cc2)o1)Nc1ccc(C(=O)/C=C/c2ccccc2)cc1	60.4%	68.7%	97.3%	106%	101%	117%	95.7%	108%	88.1%
O=C(Nc1cccc(-n2ccc3c(NC(=O)c4ccccc4)nccc32)c1)c1cccc(C(F)(F)F)c1	1.05% (active)	-36.1% (active)	3.8% (active)	32.5%	72.9%	12.1%	15.9%	-8.09% (active)	-1.18% (active)
O=C1OC(=O)C2C3CC(c4ccccc43)C12 (configuration not stated)	104%	99.7%	92.4%	85.5%	112%	95.8%	109%	125%	112%
O=C(NCCNc1nccc(-c2c(-c3cccc(O)c3)nc3sccn23)n1)c1ccc(N2CCOCC2)c(C(F)(F)F)c1	76.1%	58.8%	72.8%	91.2%	105%	66.4%	54.3%	89.1%	95.4%
COc1ccc(SC2c3ccc(O)cc3Oc3nc(N)c(C#N)c(N)c32)cc1 (configuration not stated)	59.9%	96.7%	98%	129%	92.9%	120%	74.3%	88.1%	98.8%
